# Mito fusion act: qHTS Assay for Small Molecule Inhibitors of Mitochondrial Division or Activators of Mitochondrial Fusion; S. cerevisiae fusion-defective mutant growth rescue, CellTiterGlo 48 h; 320,000 tested, 0.23% active; Potency, µM (highest dose often 46.1 µM), for inactives: at the top dose growth rescue (activation), usual class: activators; AID 485298, 2010; further: potency means the concentration at half of the fitted maximal effect; % of control where 0% means no effect; nearly all actives have a fitted effect of over 45% in size
#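 Yeast fusion mutant, YPEG (non-fermentable carbon), compound, 48 h at 37C non-permissive; CellTiterGlo added, 10 min RT, luminescence read. Rescued growth = division inhibition.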
# LDHA inh: qHTS assay for inhibitors of human lactate dehydrogenase; purified LDHA, NADH/diaphorase-resazurin fluorescence; active compounds read low; activity change, % (values are at about 110 or 230 µM); 480,000 tested, 0.15% active; AID 1347041, 2019; in the data active means activity change below about -30%; inconclusive means mostly about -25% to -30%;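 further: plate controls were DMSO wells for no effect and wells without enzyme for full effect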
#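 Resorufin fluorescence (ex540/em590), read at 0 and 20 min after diaphorase/resazurin addition, reports the NADH left after a 5 min room-temperature reaction of 2 nM human LDH5 with 0.06 mM NADH and 0.2 mM pyruvate.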
# RGS4 inhibitor: Inhibitors of Regulator of G Protein Signaling (RGS) 4: qHTS; Regulator of G-protein signaling 4 (Homo sapiens), P49798; Transcreener GDP fluorescence polarization, RGS4-accelerated GTP hydrolysis; Potency, µM (doses to about 114 µM), without a hit: top-dose activity change, negative = inhibition, hits mostly inhibitors; 390,000 tested, 0.039% active; further: potency means the concentration at half of the fitted maximal effect; on the % scale 0 is the no-effect control and ±100 the full control effect; nearly all actives have a fitted effect of over 75% in size
# Target sequence (P49798 whole entry, looked up): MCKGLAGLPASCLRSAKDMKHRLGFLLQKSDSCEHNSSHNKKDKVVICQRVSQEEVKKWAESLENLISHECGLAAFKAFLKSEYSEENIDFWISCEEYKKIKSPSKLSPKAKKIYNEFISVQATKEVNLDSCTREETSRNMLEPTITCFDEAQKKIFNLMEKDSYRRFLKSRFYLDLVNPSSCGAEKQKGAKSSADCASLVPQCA
#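 MLSMR compounds (23 nl, pin-transferred) preincubated 10 min at room temperature with a 500nM (2x) first reagent, then RGS4 at 900nM (2x) plus Transcreener GDP mix added; fluorescence polarization (620/688 nm) read before and after 90 min at 30 °C.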
# IDH1 R132H inh: qHTS for Inhibitors of mutant isocitrate dehydrogenase 1 (IDH1): qHTS | Isocitrate dehydrogenase [NADP] cytoplasmic (Homo sapiens), O75874 | 390,000 tested, 0.093% active | IDH1-R132H enzyme, NADPH consumption, diaphorase/resazurin fluorescence | Potency, µM (doses to about 76.6 µM), inactives show top-dose activity change, negative = inhibition, actives largely listed as inhibitors | AID 602179, 2012; further: potency means the concentration at half of the fitted maximal effect; on the % scale 0 is the no-effect control and ±100 the full control effect; nearly all actives have a fitted effect of over 65% in size
# Target sequence (O75874 whole entry R132H, stated change not applied): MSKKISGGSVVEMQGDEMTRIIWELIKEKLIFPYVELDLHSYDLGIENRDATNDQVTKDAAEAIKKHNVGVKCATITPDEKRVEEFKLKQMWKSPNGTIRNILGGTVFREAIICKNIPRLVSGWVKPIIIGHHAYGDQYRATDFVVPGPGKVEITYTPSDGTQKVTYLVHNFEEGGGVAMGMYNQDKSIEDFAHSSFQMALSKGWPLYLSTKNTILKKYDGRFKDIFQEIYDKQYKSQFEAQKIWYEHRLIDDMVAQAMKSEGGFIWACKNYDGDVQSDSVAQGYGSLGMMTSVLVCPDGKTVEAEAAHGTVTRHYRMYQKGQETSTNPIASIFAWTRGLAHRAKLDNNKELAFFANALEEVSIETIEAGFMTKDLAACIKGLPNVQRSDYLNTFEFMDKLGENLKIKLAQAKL
#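 IDH1-R132H (0.5 ug/mL) preincubated 30 min with compound, then NADPH (0.016 mM) and alpha-KG (2 mM) added; 80 min at RT, pH 7.5. Remaining NADPH coupled via diaphorase/resazurin to fluorescence (540/590 nm); concentration-response curves normalized to no-enzyme control.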
# S-ASM inh: Inhibitors of Secretory Acid Sphingomyelinase (S-ASM): qHTS; Potency, µM (doses to about 57.5 µM), without a hit: at the top dose activity change, negative = inhibition, most hits filed as inhibitors; 340,000 tested, 0.006% active; Sphingomyelin phosphodiesterase (Homo sapiens), P17405; placental ASM, HMU-PC fluorogenic substrate, 60 min; further: potency means the concentration at half of the fitted maximal effect
#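 Steps: dispense placental human ASM, pin compound, wait 10 min at room temperature, add HMU-PC0 substrate at 9 uM final, incubate 60 min at 37 °C, add stop solution raising pH to 10, read fluorescence.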
# ClpP mod: qHTS Assay for Activators of ClpP; ATP-dependent Clp protease proteolytic subunit (Bacillus subtilis (strain 168)), P80244; purified B. subtilis ClpP, FRET peptide cleavage, 20 min; Potency, µM (top dose mostly 57.5 µM), inactives show at the top dose activity change, negative = active; 340,000 tested, 1.9% active; AID 651965, 2013; active means well fitted falling curve with a large enough effect; inconclusive means small, poorly fitted or top-dose-only effect; inactive means no such curve, though single readings can be large or run the other way; further: potency means the concentration at half of the fitted maximal effect; the source files actives as falling curves though it sought activators and does not explain the sign; nearly all actives have a fitted effect of over 65% in size
#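 FRET quenching reversal measured ClpP activation: 10 microg/mL B. subtilis ClpP at pH 8 with the FRET-FV decapeptide, read at 430 nm after 320 nm excitation. The 20-min minus 0-min signal was scaled between DMSO/no-enzyme wells and ADEP (5.8 microM final).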
# An asterisk follows results filed as active; i = inactive; ? = inconclusive; . = not tested or not shown; [ ] = dose if it differs, or a comment. Shown is part of a subset that was picked to be rich in hits. Unless noted, the call rests on the fitted dose curve; in most records, active means well fitted curve in the direction sought with a large enough effect; inconclusive means small, poorly fitted or top-dose-only effect, or another doubt; inactive means no such curve, though single readings can be large; an effect the other way counts as inactive or inconclusive.
SMILES,Mito fusion act,LDHA inh,RGS4 inhibitor,IDH1 R132H inh,S-ASM inh,ClpP mod
Cc1ccc(C(=O)c2c(C)oc3c2C(=O)C(=O)c2ccccc2-3)cc1,-15%,31,?,12%,-19%,1%
O=C(Nc1ccc(Cl)cc1)C1CCN(c2nc3ccccc3n3cccc23)CC1,.,-5,-4%,-3%,.,28µM*
CC(C)Oc1ccc(CNC(=O)c2ccc(NC(=O)N3CC(C)Sc4ccccc43)cc2)cc1 (stereo not given),.,-8,-9%,-10%,.,-2%
COC(=O)c1c(NC(=O)c2ccc(C)o2)sc2c1CCCCC2,?,-5,1%[11.4 µM],0%,60%,32µM*
O=c1c2oc3ccccc3c2n(Cc2ccccc2F)c(=O)n1Cc1ccc2c(c1)OCO2,.,-6,24%,-8%,.,25µM*
CC(C)CCOCC(=O)Oc1ccccc1C(=O)O,-1%,-1,3%,6%,-1%,28µM*
O=C1C=C(c2cccc(Cl)c2O)C[C@@H](c2ccc3c(c2)OCO3)C1,11µM*,4,-7%,-2%,-8%,0%
CC(=O)Nc1ccc(-c2cc(-c3ccccc3)nc(-c3ccccc3)n2)cc1,0%,-3,-3%,-2%,-4%,28µM*
CC1CC(C)(C)N(C(=O)CN2C(=O)c3ccccc3C2=O)c2ccccc21 (stereo not given),24%,-6,-20%,2%,-4%,1%
CC(=O)C1=C(C)NC(SCC(=O)Nc2nccs2)=C(C#N)C1c1ccccc1Cl (stereo not given),4%,-4,-18%,-10%,22%,28µM*
Cc1cc(NS(=O)(=O)c2ccc(NC(=O)C(C)Oc3ccc4c(C)cc(=O)oc4c3)cc2)no1 (stereo not given),-3%,-8,16%,-2%,-6%,25µM*
COc1ccccc1NC(=O)C1=C(C)Nc2c(C(=O)Nc3ccc(F)cc3)cnn2C1c1ccc(Cl)cc1 (stereo not given),.,1,6%,-23%,.,28µM*
O=S(=O)(c1ccccc1F)N1CCC(Oc2ccc(-n3cnnn3)cc2)CC1,10µM*,-13,11%,-9%,0%,-3%
CCOc1ccc(NC(=O)Cn2c(=O)c3cccn3c3ccccc32)cc1,.,-12,.,.,.,.
CC1CCCCC1NC(=O)CN1CCN(S(=O)(=O)c2ccc(Br)s2)CC1 (stereo not given),28%,-4,15%,5%,1%,14µM*
Cc1ccc2nc(-c3ccc(NS(C)(=O)=O)cc3)cc(-c3ccccc3)c2c1,-25%,1,41%,-4%,9%,?
COc1ccccc1NC(=O)CN1CCN(CC(=O)Nc2ccccc2Cl)CC1,16%,-6,-5%,-1%,3%,0%
CCOC(=O)c1oc2c(C)c(O)ccc2c(=O)c1-c1nncn1-c1ccccc1,-3%,0,30%,6%,-1%,-2%
Cc1ccc(N(C(=O)C(F)(F)F)C(C(=O)NC2CCCCC2)c2cccs2)cc1C (stereo not given),-5%,-2,-2%,3%,-3%,-1%
Cc1ccc(Sc2ccc(C=O)o2)cc1,.,0,.,.,.,.
COc1ccc2c(c1)OC(c1ccccc1)(C(F)(F)F)NC2=O (stereo not given),0%,-6,0%,4%,-1%,0%
Cc1ccc(C)c(-n2nnc(C(=O)NC3CCCCC3)c2N)c1,.,8,.,.,.,.
CC1(C)CS(=O)(=O)N(c2ccc(S(=O)(=O)N3CCCc4ccccc43)cc2)C1=O,.,0,.,.,.,.
O=C(NCc1ccco1)c1cc2nc(-c3ccc4c(c3)OCO4)cc(C(F)(F)F)n2n1,4%,0,-7%,4%,158%,?
Cc1nn(-c2ccc(N3CCOCC3)nn2)c(C)c1CCC(=O)NCc1cccs1,.,2,.,.,.,.
SMILES,Mito fusion act,LDHA inh,RGS4 inhibitor,IDH1 R132H inh,S-ASM inh,ClpP mod
CCOC(=O)CCCSc1nnc(CCCCCN2C(=O)c3cccc4cccc(c34)C2=O)o1,2%,-5,11%,1%,-7%,28µM*
CC(C)(C)OC(=O)N1CCC(c2cc(=O)n3[nH]cc(C(=O)NC4CCCC4)c3n2)CC1,0%,-1,-1%,-31%,0%,4%
COCCOc1ccc(C(F)(F)F)cc1NC(=O)c1ccc(C(F)(F)F)cc1,?,-3,5%,8%,4%,227%
NC(=O)c1sc2nc(N3CCCCC3)c3c(c2c1N)CCCC3,?,-5,22%,-3%,19%,-28%
CCOc1ccc(-c2cc(NC(=O)Nc3ccccc3Cl)c(C(=O)OC)s2)cc1,.,-3,-8%,-17%,.,14µM*
CCCNC(=O)CSc1ncc(-c2ccc(Cl)cc2)o1,.,6,.,.,.,.
COc1ccc(C)cc1CN1CCN(C(=O)Nc2ccc(F)cc2)CC1,.,-17,.,.,.,.
Cc1ccc(OCCOCCN2CCN(C)CC2)c([N+](=O)[O-])c1,1%,-46*,6%,3%,-1%,-4%
O=C(CNc1cccc(S(=O)(=O)N2CCOCC2)c1)Nc1cccc(Br)c1,2%,-1,-33%,6%,-1%,28µM*
COc1ccc2[nH]c(=O)c(CN(Cc3nnnn3Cc3ccc(F)cc3)CC3CCCO3)cc2c1 (stereo not given),1%,-6,-28%,10%,13%,?
CCCc1cc(=O)n2[nH]c(-c3ccccc3)cc2n1,-3%,-3,5%,11%,2%,22µM*
COc1ccccc1-n1cc(-c2ccccc2)[nH]c1=S,-28%,-10,?,5%,1%,?
COc1cccc(NC(=O)c2oc3ccc(S(=O)(=O)N(C)C4CCCCC4)cc3c2C)c1,.,-8,2%,-13%,.,25µM*
CCc1cc2c(=O)c(-c3cscn3)coc2c(CN(C)C)c1O,-5%,-2,-20%,-2%,125%,16µM*
O=C(NCc1ccccc1)Nc1cccn(Cc2ccccc2F)c1=O,-8%,0,10%,3%,-2%,20µM*
CCOC(=O)Cc1c(C)nc2c(-c3ccccc3)c(C)[nH]n2c1=O,4%,2,15%,-7%,3%,28µM*

# Source: PubChem BioAssay (National Center for Advancing Translational Sciences (NCATS))
